Measurements: PubChem BioAssay (Tox21)
Results filed as inconclusive are left out. Active and inactive are the calls of the source. Calls follow the shape of the full dose curve.

biological target: Acetylcholinesterase (Homo sapiens) (UniProt P22303); experiment: Acetylcholinesterase (AChE) small molecule antagonists: colormetric cell-based qHTS assay (AID 1347395); conditions: SH-SY5Y cells AChE activity, colorimetric (Ellman); series mostly up to 115 µM; activity, negative = inhibition: at the top concentration; also: nearly all actives have a fitted effect of over 30% in size
Sequence (P22303 whole entry, looked up): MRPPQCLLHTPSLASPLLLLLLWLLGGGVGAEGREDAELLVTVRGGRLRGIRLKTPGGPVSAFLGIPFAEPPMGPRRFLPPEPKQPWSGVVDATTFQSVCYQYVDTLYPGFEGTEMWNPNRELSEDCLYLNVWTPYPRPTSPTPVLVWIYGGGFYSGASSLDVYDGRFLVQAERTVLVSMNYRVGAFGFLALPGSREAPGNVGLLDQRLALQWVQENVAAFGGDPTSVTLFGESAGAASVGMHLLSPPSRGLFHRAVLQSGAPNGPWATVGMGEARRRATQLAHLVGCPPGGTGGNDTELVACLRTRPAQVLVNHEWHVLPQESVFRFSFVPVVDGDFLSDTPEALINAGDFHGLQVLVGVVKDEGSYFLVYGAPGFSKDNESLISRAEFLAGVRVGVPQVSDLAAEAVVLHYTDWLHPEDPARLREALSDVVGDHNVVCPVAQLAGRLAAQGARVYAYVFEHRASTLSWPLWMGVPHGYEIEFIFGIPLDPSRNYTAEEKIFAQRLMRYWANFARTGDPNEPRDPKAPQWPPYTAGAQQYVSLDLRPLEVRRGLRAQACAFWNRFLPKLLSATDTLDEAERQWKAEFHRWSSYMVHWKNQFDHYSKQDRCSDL
Summary of the method: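 AChE inhibition read colorimetrically via DTNB–thiocholine in SH-SY5Y cells. Compound 30 min, substrate 90 min, both 37 C.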
% is scaled to controls: 0 for no effect and ±100 for the full control effect; potency is read from the fitted curve at half-maximal effect.

SMILES | activity, negative = inhibition | Potency
OCCCCCCO | -5.06% (inactive) | –
CCCN1C[C@H](CSC)C[C@@H]2c3cccc4[nH]cc(c34)C[C@H]21 | – | 5.5 µM (active)
COc1cc2nc(N3CCN(C(=O)C4CCCO4)CC3)nc(N)c2cc1OC (stereo not drawn) | – | 27.5 µM (active)
CC(=O)/C=C/C=C1/C2CCC(C2)C1(C)C (stereo not drawn) | – | 27.5 µM (active)
CC/C(=C(/c1ccc(O)cc1)c1ccc(OCCN(C)C)cc1)c1ccccc1 | – | 41.7 µM (active)
O=S(=O)(c1ccc(OCc2ccccc2)cc1)c1ccccc1O | -4.12% (inactive) | –
CCCC(=O)OC[C@@H](OC(=O)CCC)[C@@H](OC(=O)CCC)[C@H](Cn1c2nc(=O)[nH]c(=O)c-2nc2cc(C)c(C)cc21)OC(=O)CCC | -10.8% [at 52.9 µM] (inactive) | –
CCOc1nc2cccc(C(=O)OC(C)OC(=O)OC3CCCCC3)c2n1Cc1ccc(-c2ccccc2-c2nn[nH]n2)cc1 (stereo not drawn) | -1.52% (inactive) | –
CCOc1ccc2nc3cc(N)ccc3c(N)c2c1 | – | 17.4 µM (active)
CC(Cc1ccc(O)c(O)c1)C(C)Cc1ccc(O)c(O)c1 (stereo not drawn) | -7.42% (inactive) | –
Oc1cc2ccccc2c2ccccc12 | -12% (inactive) | –
CCN(Cc1cccc(S(=O)(=O)O)c1)c1ccc(C(=C2C=CC(=[N+](CC)Cc3cccc(S(=O)(=O)[O-])c3)C=C2)c2ccccc2)cc1 | -3.74% [at 52.9 µM] (inactive) | –
Cc1ccc2c(c1)OCC(=O)CO2 | – | 35.6 µM (active)
C=C(C)CS(=O)(=O)O | 0.94% (inactive) | –
Clc1ccc(C(Cn2ccnc2)OCc2ccsc2Cl)c(Cl)c1 (stereo not drawn) | 4.38% [at 52.9 µM] (inactive) | –
NC(=O)NC1N=C([O][Al])NC1=O (stereo not drawn) | 1.93% [at 52.9 µM] (inactive) | –
C=CCc1cc(S(=O)(=O)c2ccc(O)c(CC=C)c2)ccc1O | 1.02% (inactive) | –
CNc1ccc(O)cc1 | – | 22.4 µM (active)
CC1CCCCN1CCCOC(=O)c1ccc(OC2CCCCC2)cc1 (stereo not drawn) | – | 17.4 µM (active)

SMILES | activity, negative = inhibition | Potency
CCCCCCCCCC[N+](C)(CCCCCCCCCC)CCC[Si](OC)(OC)OC | -4.67% (inactive) | –
Cc1nc2ccccn2c(=O)c1CCN1CCC(C(=O)c2ccc(F)cc2)CC1 | – | 24.5 µM (active)
CN(CCOc1ccc(NS(C)(=O)=O)cc1)CCc1ccc(NS(C)(=O)=O)cc1 | – | 17.4 µM (active)
CCCCCCCCCCCCCCCCCCOS(=O)(=O)O | -0.946% (inactive) | –
CN1CCCN=C1/C=C/c1cccs1 | – | 15.5 µM (active)
CCOC(=O)c1ccc(NC(=O)CN2CCCCC2)cc1 | – | 30.9 µM (active)
CC(=O)O[C@H]1C[C@@H]2CC[C@@H]3[C@H](CC[C@@]4(C)[C@H]3C[C@H]([N+]3(C)CCCCC3)[C@@H]4OC(C)=O)[C@@]2(C)C[C@@H]1N1CCCCC1 | – | 17.4 µM (active)
OCC(F)(F)F | 4.42% (inactive) | –
Clc1ccc(C(Cn2ccnc2)OCc2c(Cl)cccc2Cl)c(Cl)c1 (stereo not drawn) | -2.68% [at 52.9 µM] (inactive) | –
C=C(C)C(=O)OCC(O)COc1ccc(C(C)(C)c2ccc(OCC(O)COC(=O)C(=C)C)cc2)cc1 (stereo not drawn) | 1.68% (inactive) | –
COc1cc(N)c(Cl)cc1C(=O)NC1CCN(Cc2ccccc2)CC1 | – | 17.4 µM (active)
COc1ccccc1OCCNCC(O)COc1cccc2[nH]c3ccccc3c12 (stereo not drawn) | -5.79% [at 52.9 µM] (inactive) | –
COc1ccccc1OCC(O)CN1CCN(CC(=O)Nc2c(C)cccc2C)CC1 (stereo not drawn) | -1.59% [at 52.9 µM] (inactive) | –
CCCCCCCCCCCCCC(=O)OC | 4.06% (inactive) | –
CCN(CC)c1ccc(C=O)cc1 | -0.0485% (inactive) | –
O=C(/N=N/C(=O)OCc1ccccc1)OCc1ccccc1 | -3.65% (inactive) | –
Nc1c(NC/C=C\COc2cc(CN3CCCCC3)ccn2)c(=O)c1=O | – | 13.5 µM (active)
C[C@@H]1C[C@H]2[C@@H]3CCC4=CC(=O)C=C[C@]4(C)[C@@]3(Cl)[C@@H](O)C[C@]2(C)[C@@]1(OC(=O)c1ccco1)C(=O)CCl | 0% [at 52.9 µM] (inactive) | –
COC(=O)[C@]1(C)CCC[C@@]2(C)[C@H]1CC=C1C=C(C(C)C)CC[C@@H]12 | -5.96% (inactive) | –
